aSyn yeast inh = inhibitors of alpha-synuclein toxicity in yeast | Yeast expressing alpha-synuclein, growth rescue, BacTiter-Glo, 24 h | Potency, µM (highest dose often 46.1 µM), for inactives: at the top dose growth rescue (activation), hits mostly activators | 0.14% of 370,000 active | AID 652106; note: potency is the fitted concentration of half-maximal effect; % of control where 0% means no effect; nearly all actives have a fitted effect of over 65% in size
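Screening used galactose-induced yeast with toxic alpha-synuclein levels, exposed to compound for 24 hr at 30 deg C. Cell growth, read with BacTiter-Glo luminescence, gave the measured signal.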
PTHR1 agonist = agonists of human PTHR1 parathyroid hormone receptor. Potency, µM (highest dose often 115 µM), inactives show at the highest dose activation, hits mostly activators. AID 743266. Q03431. HEK293 GP2 PTHR1 cells, GloSensor cAMP luminescence, 1 h. 0.075% of 410,000 active; note: potency is the fitted concentration of half-maximal effect; nearly all actives have a fitted effect of over 55% in size
Target sequence (Q03431 whole entry, looked up): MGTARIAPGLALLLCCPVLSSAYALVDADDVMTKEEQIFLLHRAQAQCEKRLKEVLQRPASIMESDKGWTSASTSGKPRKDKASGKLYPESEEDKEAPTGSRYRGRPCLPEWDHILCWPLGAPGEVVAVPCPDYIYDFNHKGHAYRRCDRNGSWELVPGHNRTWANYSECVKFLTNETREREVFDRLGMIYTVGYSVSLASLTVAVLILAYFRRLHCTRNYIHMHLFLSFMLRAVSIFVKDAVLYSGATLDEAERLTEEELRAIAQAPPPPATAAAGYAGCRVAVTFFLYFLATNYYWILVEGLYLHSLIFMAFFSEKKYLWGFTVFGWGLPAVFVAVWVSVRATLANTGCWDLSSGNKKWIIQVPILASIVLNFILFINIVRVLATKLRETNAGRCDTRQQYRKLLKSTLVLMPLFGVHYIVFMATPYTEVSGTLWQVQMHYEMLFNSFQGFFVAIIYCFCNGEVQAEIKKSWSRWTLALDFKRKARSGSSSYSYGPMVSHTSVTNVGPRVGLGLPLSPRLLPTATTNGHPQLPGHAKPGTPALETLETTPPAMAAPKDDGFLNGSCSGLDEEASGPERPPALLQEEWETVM
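HEK-293-derived GP2 cells expressing PTHR1 and a GloSensor cAMP reporter, 3,000/well, plated overnight, given luciferin plus IBMX (each 0.5 mM as added) for 1 h at 37 °C, then compound for 1 h at 37 °C. Luminescence was read after 15 min at room temperature.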
FUS yeast rescue = FUS proteinopathy suppression in yeast | S. cerevisiae FUS-expressing, growth rescue, OD600, 24 h | 0.24% of 390,000 active | Potency, µM (titrated, usually from 76.6 µM), most hits filed as activators;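 note: potency is the fitted concentration of half-maximal effect; plate controls were DMSO vehicle for no effect and reference control for full effect; nearly all actives have a fitted effect of over 55% in size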
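Quantitative HTS measuring growth restoration of FUS-toxic yeast. Galactose-induced cells (OD 0.005) were exposed 24hr at 30C to compounds at several concentrations, then absorbance at 600 nm was recorded.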
TDP43 rescue = inhibitors of TDP-43 toxicity in yeast; 1.8% of 410,000 active; Potency, µM (highest dose often 46.1 µM), inactives show top-dose growth rescue (activation), actives largely listed as activators; TDP-43 expressing yeast growth rescue, BacTiter-Glo, 24 h; note: potency is the fitted concentration of half-maximal effect; % of control where 0% means no effect; nearly all actives have a fitted effect of over 50% in size
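Growth rescue of TDP-43-toxic yeast measured as ATP luminescence (BacTiter-Glo). Cells grown to mid-log in raffinose, induced in galactose at OD600=0.02, exposed to compound 24 hr at 30 deg C.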
LDHA block = LDHA (human) enzyme inhibition | P00338 | purified LDHA, NADH/diaphorase-resazurin fluorescence; active compounds read low | activity change, % (values are at about 110 or 230 µM) | 0.15% of 480,000 active | AID 1347041; in the data active = activity change below about -30%; inconclusive = mostly about -25% to -30%;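 note: plate controls were DMSO wells for no effect and wells without enzyme for full effect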
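Enzyme activity of human lactate dehydrogenase 5 (2 nM; 0.06 mM NADH, 0.2 mM pyruvate, 5 min, RT) is measured via a resazurin/diaphorase fluorescence readout of residual NADH.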
Abeta yeast res = compounds reversing amyloid beta toxicity in yeast | yeast expressing A-beta42, growth rescue, OD600, 48 h; response scale: 0% DMSO, 100% iron-clioquinol control | Potency, µM (series often up to 46.1 µM), most hits filed as activators | 0.063% of 410,000 active; note: potency is the fitted concentration of half-maximal effect; nearly all actives have a fitted effect of over 55% in size
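Yeast A-beta toxicity model in growth medium with pinned compounds, 48 h at 30 C; growth read as absorbance at 600 nm. Normalized to FeCl3/clioquinol equimolar mix (positive) and DMSO (negative).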
Starred values were filed as active, the others as inactive; i = inactive; u = inconclusive; x = no result given; [ ] = remark or other dose. In the library only some 1.9% were active in any assay of this set; here they are far more common. Unless noted, calls come from the whole dose curve; as a rule, active = well fitted curve in the direction sought with a large enough effect; inconclusive = small, poorly fitted or top-dose-only effect, or another doubt; inactive = no such curve, though single readings can be large; an effect the other way counts as inactive or inconclusive.

SMILES	aSyn yeast inh	PTHR1 agonist	FUS yeast rescue	TDP43 rescue	LDHA block	Abeta yeast res
Cc1ccc(CNc2nccn(-c3cc(C)cc(C)c3)c2=O)cc1	x	-9.5%	i	u	-2.6	i
O=C(c1ccc2c(c1)OCO2)N1CCN(S(=O)(=O)c2ccc(Br)cc2Cl)CC1	13.5%	-14.1%	i	17.8µM*	-9.2	i
COCC(=O)N1CCN(Cc2nnc(C)o2)CC1	x	x	x	x	5.6	x
C=CCc1c(C)nc2nc(SCC(=O)Nc3ccc(C)c(C)c3)nn2c1C	x	i	i	28.9%	-4.9	i
COc1nc2ccccc2nc1N1CCN(Cc2ccc3c(c2)OCO3)CC1	0.9%	-14.2%	i	14.1µM*	-0.8	i
O=C(/C=C/c1cn(-c2ccccc2)nc1-c1cccnc1)N1CCCCC1	3.6%	-0.7%	i	u	0.7	i
COc1cccc(Cn2c(SCC(=O)N(C)c3ccccc3)nc3ccccc32)c1	x	-34.6%	u	17.8µM*	-3.0	i
CN(CC(=O)Nc1ccc(Cl)cc1)CC(=O)N(C)C1(C#N)CCCCC1	x	x	x	x	-1.4	x
COc1ccccc1C(=O)NCCSc1c(C)[nH]c2ccccc12	x	-94.6%	i	31.6µM*	-7.7	u
Clc1cccc2sc(N3CCN(c4ccccc4)CC3)nc12	0.0%	-22.0%	i	3.55µM*	1.3	i
CCC1c2ccsc2CCN1C(=O)/C=C/c1ccccc1 (stereo not given)	x	x	x	x	-21.9	x
COc1ccc2c(CN(C)CCOc3ccc(F)cc3)cc(=O)oc2c1	x	x	x	x	1.7	x
O=C(Nc1ccccc1)C1=C[C@H](c2coc3ccccc3c2=O)C[C@H](OCc2ccc(CO)cc2)O1	0.6%	-36.4%	u	20µM*	-3.6	i
CCn1c(COc2ccc(Cl)cc2)nnc1SCC(=O)C(C)(C)C	x	x	x	x	1.9	x
CCOC(=O)N1CCN(Cc2cc(=O)oc3cc(O)c(Cl)cc23)CC1	x	x	x	x	0.1	x
CCCCOc1ccc(C2(C(=O)O)CCCC2)cc1	1.1%	2.9%[57.5 µM]	i	3.7%	-5.4	u
O=C(NCCc1cccc2cccnc12)NC1CCN(CC2CCCCC2)CC1	x	x	x	x	-1.1	x
COC(=O)CCC(=O)Nc1sc(Cc2ccccc2)c(C)c1C(N)=O	-6.2%	-56.3%	i	-21.7%[0.397 µM]	-1.5	i
CC[C@@]1(c2ccccc2OC)ON(c2ccccc2C(F)(F)F)C1=O	6.5%	-21.8%	i	17.8µM*	1.7	i
Cc1ccc(-c2cc3ccccc3[nH]2)cc1	x	x	x	x	1.0	x
COc1ccc(/C(N)=N/OC(=O)c2cccs2)cc1	-59.6%	-41.3%	i	15.8µM*	1.1	i
Cc1nc(Oc2ccccc2)c2ccsc2n1	6.3%	-19.3%	i	12.6µM*	-2.3	i
Cc1cccc(C(=O)Nc2ccc3nc(SCc4ccc(Br)cc4)sc3c2)c1	x	x	x	x	-12.3	x
CC1CCCc2sc3nc(NCc4ccco4)n4ncnc4c3c21 (stereo not given)	-16.2%	-22.0%	i	-7.2%	1.2	i
O=C(Nc1ccc(F)c(Cl)c1)C1Cc2c(-c3cccc(F)c3)ccnc2O1 (stereo not given)	u	-45.5%	i	17.8µM*	-5.6	i
SMILES	aSyn yeast inh	PTHR1 agonist	FUS yeast rescue	TDP43 rescue	LDHA block	Abeta yeast res
CC(/C=C/c1ccccc1)=N/NC(=S)NC1CCCCC1	x	x	x	x	2.3	x
CC(C)n1nnnc1Sc1nc(-c2cccnc2)nc2ccccc12	x	x	x	x	-11.4	x
COc1ccccc1N1CCN(CC(=O)N2CCCC2)CC1	-1.2%	i	i	1.4%	-37.2*	i
C=CCNC(=O)c1cc(-c2ccccc2C)nc2ccccc12	x	x	x	x	-1.3	x
O=[N+]([O-])c1ccc(CSc2nnc(-c3cccnc3)o2)cc1	0.0%	i	i	11.2µM*	1.7	i
COc1ccc(N2CCN(S(=O)(=O)CCNC(=O)Cc3ccc(-c4ccccc4)cc3)CC2)cc1	x	28.2µM*	i	4.8%	-5.8	i
CN1CCN(C(=O)c2cc3c(=O)n4ccccc4nc3s2)CC1	1.2%	i	i	-10.6%	0.4	i
Cc1cc(N)n2ncc(-c3ccc(Cl)cc3)c2n1	-11.7%	-32.4%[57.5 µM]	i	8.91µM*	2.0	i
O=S(Cc1ccccc1)Cc1cccc(Cl)c1 (stereo not given)	x	x	x	x	-9.0	x
CC1=C(C(=O)N2CCOCC2)C(c2ccccc2Cl)C2=C(CCCC2=O)N1 (stereo not given)	x	x	x	x	0.9	x
O=C1Nc2ccccc2C1Cc1ccc(Br)cc1 (stereo not given)	x	i	i	15.8µM*	-7.8	u
CC1CCCC(C)N1CC(O)Cn1c2ccccc2c2ccccc21 (stereo not given)	5.7%	i	i	11.2µM*	-3.1	i
Cc1cccc(Nc2nc(NCc3ccco3)nc(N)c2[N+](=O)[O-])c1	5.0%	i	i	2.5%	-2.4	i
Cc1ccc2nc(-c3ccccc3)c(Cc3cccc(Cl)c3)n2c1	-1.3%	i	i	7.7%	-1.7	i
Cn1ccc2c(-c3ccc(CO)cc3)cc3c(c21)C1CCC3C1 (stereo not given)	13.7%	-31.6%	u	35.5µM*	-3.4	i
Cn1nc(C(C)(C)C)cc1C(=O)N1CCCCC1c1cc(C(=O)Nc2cccc3c2CCCC3)no1 (stereo not given)	8.2%	i	31.6µM*	6.5%	-3.1	i
O=C(Nc1nc(-c2ccccn2)cs1)c1ccc2c(c1)OCCO2	u	-7.9%	i	u	-0.8	12.6µM*
CC(C)(CC(=O)O)CC(=O)Nc1ccccc1C(C)(C)C	x	x	x	x	-4.4	x
CC(C)Cn1c(/C=C/c2ccc(F)cc2)nc2ccccc21	-13.9%	-3.5%	i	14.1µM*	1.2	i
O=C(CCSc1ccc(Br)cc1)c1ccc(O)cc1	2.2%	-17.6%	i	11.2µM*	-2.7	i
